Shown are actives, neighbours in structure and some others; about 3.3% of the full set was active somewhere.
Rpn11 inh: Rpn11 (PSMD14) deubiquitinase inhibitors, primary screen, biochemical, fluorescence polarization, uHTS; 26S proteasome non-ATPase regulatory subunit 14 (Homo sapiens), O00487; human 26S proteasome, Ub4-pepOG fluorescence polarization; 20S core pre-blocked with epoxomicin; inhibition, % at 20 µM; actives 0.59% (n = 360,000);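 active = inhibition at 20 µM, scaled to each plate's controls, above about 33%, limit read from the data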
Target sequence (O00487 whole entry, looked up): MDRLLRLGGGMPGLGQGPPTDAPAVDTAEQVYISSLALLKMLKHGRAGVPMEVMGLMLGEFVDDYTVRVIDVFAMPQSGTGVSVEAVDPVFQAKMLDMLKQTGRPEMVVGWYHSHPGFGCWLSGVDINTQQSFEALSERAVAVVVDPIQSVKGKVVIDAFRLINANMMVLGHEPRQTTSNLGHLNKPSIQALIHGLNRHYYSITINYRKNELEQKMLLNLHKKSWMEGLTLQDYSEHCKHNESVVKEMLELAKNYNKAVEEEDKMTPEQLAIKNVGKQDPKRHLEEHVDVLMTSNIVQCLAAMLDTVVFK
HNF4A DNA FP: change in binding of human HNF4A to DNA, primary screen, biochemical, fluorescence polarization, FITC-DNA | Hepatocyte nuclear factor 4-alpha (Homo sapiens), P41235 | 1 h | activity change, % at 10 µM | actives 0.3% (n = 360,000) | AID 1224865, 2016; in the data active = activity change above about 30%, passing the limit was not always enough
Fh CTSL1 inh: Fasciola hepatica cathepsin L1 inhibitors, primary screen, counter-screen for PFM18AAP inhibitor project, biochemical, QFRET, fluorogenic peptide substrate. recombinant F. hepatica cathepsin L1, Z-Leu-Arg-MCA fluorescence. inhibition, % at 5.96 µM. actives 0.49% (n = 300,000). AID 1906, 2009;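 active = inhibition above the mean of all tested compounds plus 3 SD, set per screening campaign, cut at about 17% in these data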;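 also: 0% = plate median of test compound wells and 100% = 1 µM Z-Phe-Ala-diazomethylketone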
NRP1-CendR mod: modulators of CendR peptide binding to NRP-1, primary screen, biochemical, fluorescence polarization, uHTS; AID 602438, 2012; inhibition, % at 25 µM; FAM-RPARPAR peptide binding to NRP-1; actives 0.85% (n = 360,000); Neuropilin-1 (Homo sapiens), O14786;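 active = inhibition or corrected inhibition above about 18%, plus a signal ratio from 0.5 to 1.5, limit read from the data, passing the limit was not always enough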
PHOSPHO1 block: PubChem AID 1565; Phosphoethanolamine/phosphocholine phosphatase (Homo sapiens), Q8TCT1; recombinant PHOSPHO1, absorbance phosphatase assay; inhibition, % at 13.3 µM; actives 1.1% (n = 290,000); in the data active = inhibition above about 60%
Target sequence (Q8TCT1 whole entry, looked up): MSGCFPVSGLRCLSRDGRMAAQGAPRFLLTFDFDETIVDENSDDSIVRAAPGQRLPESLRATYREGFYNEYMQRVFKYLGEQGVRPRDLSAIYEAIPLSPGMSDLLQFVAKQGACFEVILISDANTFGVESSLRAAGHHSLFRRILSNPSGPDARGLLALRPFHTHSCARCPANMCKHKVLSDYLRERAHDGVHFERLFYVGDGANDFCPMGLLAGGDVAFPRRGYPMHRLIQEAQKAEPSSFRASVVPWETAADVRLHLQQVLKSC
TPT1 inhibitor: Candida albicans TPT1 enzyme inhibitors, primary screen, biochemical, fluorescence polarization; inhibition, % at 5 µM; recombinant caTPT1, FP RNA substrate dephosphorylation; AID 1962, 2009; actives 0.81% (n = 300,000);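 active = inhibition above the mean of all tested compounds plus 3 SD, set per screening campaign, cut at about 24% in these data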;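 also: plate controls were DMSO alone for no effect and ferristatin control at 100 nM for full effect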
Numbers without * were called inactive; / = no result shown.

SMILES | Rpn11 inh | HNF4A DNA FP | Fh CTSL1 inh | NRP1-CendR mod | PHOSPHO1 block | TPT1 inhibitor
CCOC(=O)C1=NN(c2cccc(C)c2)C2(S1)SC(C(C)=O)=C(C)N2c1ccccc1 (centres undefined) | 9 | 0 | 3 | -4 | 62* | 2
COc1cc(C(=S)N2CCN(c3cccc(Cl)c3)CC2)ccc1O | 5 | -3 | -2 | 8 | -88 | -3
COCCN(C(=O)CCl)C(C(=O)NC1CCCCC1)c1ccccc1C (centres undefined) | 1 | 2 | 27* | 9 | -7 | -4
O=C(O)c1ccc(N=c2oc3cc(O)ccc3cc2C(=O)NCc2ccccc2)cc1 | 0 | 10 | -2 | -111 | 28 | 20
CCc1n[nH]c(=S)n1/N=C/c1ccc2c(c1)OCO2 | -7 | 0 | 0 | 4 | 103* | 2
CCc1ccc(C(=O)NNC(=O)OC)cc1 | 3 | -1 | -1 | -12 | 0 | 0
CC1CCCC(C)N1CCCNC(=O)Cn1ncc2c3ccccc3n(C)c2c1=O (centres undefined) | -8 | -1 | 0 | 5 | 28 | 4
CCn1nc(C(=O)OCC(=O)NCCN2C(=O)CSC2=O)c2ccccc2c1=O | -2 | -6 | -6 | 38* | 72* | 3
O=C(CSc1ccccc1)NCC1(N2CCCCC2)CCCCC1 | 2 | 2 | 60* | 2 | / | 2
COc1ccc(OC)c(S(=O)(=O)N(C)CC(=O)Nc2ccc3c(c2)OCO3)c1 | -1 | 1 | -3 | 32* | 4 | 1
O=C(O)/C=C/C(=O)c1c(-c2ccccc2)[nH]c2ccccc12 | 4 | -5 | 58* | -16 | -40 | -2
CC(C(=O)Oc1ccc2c(c1)OCO2)N1C(=O)c2ccccc2C1=O (centres undefined) | / | / | -5 | / | -4 | -4
Cc1ccc(NC(=O)Nc2ccccc2)nc1 | -5 | 3 | 3 | 1 | / | -2
Nc1cc([N+](=O)[O-])ccc1N1C(=O)CCCC1=O | -2 | -5 | 1 | -6 | 20 | 1
COc1ccc(Cn2nnnc2C(c2cc3ccc(OC)cc3[nH]c2=O)N2CCC(C)CC2)cc1 (centres undefined) | -17 | 5 | 0 | -36 | 49 | 4
CCOC(=O)Nc1ccc2c(c1)N(C(=O)CCN(CC)CC)c1ccccc1S2=O (centres undefined) | -6 | 0 | 17* | 2 | -23 | 4
Cn1c(CNC(=O)CCNC(=O)c2cccc(Br)c2)cc(=O)n(C)c1=O | -8 | 0 | 36* | -2 | 37 | -4
NC(=S)N/N=C/c1ccc(/C=N/NC(N)=S)cc1 | 4 | -1 | 32* | -15 | 4 | 0
CCOC(=O)c1c(C)c(-c2ccccc2)n(CC(=O)NCCC(C)C)c1C | 1 | -1 | 89* | -9 | 6 | -1
COC(=O)c1sccc1NC(=O)Nc1ccccc1F | 4 | -2 | -3 | -4 | 63* | -3
S=c1[nH]nc(Nc2ccccc2Cl)s1 | -7 | 8 | 0 | -1 | 68* | 0
Cc1ccc(S(=O)(=O)N2CCC(C(=O)OCC(=O)NCCc3ccccc3)CC2)cc1C | -3 | -2 | -2 | 10 | / | -4
CC(C)(C)c1ccc(C(=O)NCC(=O)OCc2ccc([N+](=O)[O-])cc2)cc1 | 4 | -3 | -5 | -3 | -11 | 0
CCn1c(-c2ccccc2O)n[nH]c1=S | 0 | 0 | 4 | 2 | 65* | -4
COc1cc(C(O)c2nc(-c3ccc4ccccc4c3)cs2)ccc1F (centres undefined) | 6 | 0 | / | 4 | / | /
SMILES | Rpn11 inh | HNF4A DNA FP | Fh CTSL1 inh | NRP1-CendR mod | PHOSPHO1 block | TPT1 inhibitor
O=C(Nc1cccc(F)c1)NC1(C(=O)N2CCC(O)CC2)CCCCC1 | 0 | 2 | -5 | 24* | 10 | -5
CCN1/C(=C/c2ccc3cc(C)ccc3[n+]2C)Sc2ccc3sccc3c21 | 108* | 180 | / | -129 | 22 | /
Cc1ccc(N2C(=O)C(Cl)=C(N3CCOCC3)C2=O)cc1Cl | -2 | -2 | 38* | -8 | 6 | 2
Cc1cc(NC(=O)COC(=O)C2CC(=O)N(c3ccc(Cl)cc3)C2)no1 (centres undefined) | -10 | 1 | -16 | -4 | 39 | 0
O=C(Nc1ccc(C(F)(F)F)cc1)c1csc(-c2ccncc2)n1 | 2 | 0 | -1 | -3 | 64* | 1
CCCCCCCCCCCCCCCC[n+]1cccc2ccccc21 | 78* | 21 | 1 | 42* | 6 | -2
COc1ccc(/C=C(/NC(=O)c2ccc(C)cc2)C(=O)NCc2ccncc2)cc1 | -6 | 5 | 21* | 0 | 70* | -4
COc1ccc2c(c1)CCC1C2=NN(/C(C)=C\C(C)=O)C1c1ccc(F)cc1 (centres undefined) | 51* | 53* | -1 | -158 | 41 | 13
Cc1[nH][nH]c(=O)c1C(c1ccc(-c2ccc(Cl)cc2Cl)o1)c1c(C)[nH][nH]c1=O | / | / | / | / | 64* | /
O=C(Nc1nc(-c2ccccn2)cs1)C1COc2ccccc2O1 (centres undefined) | 6 | 1 | 1 | 7 | 46 | -3
CCc1ccc(S(=O)(=O)/N=C2\C=C(Nc3cccc(C(=O)O)c3)C(=O)c3ccccc32)cc1 | 6 | -2 | 51* | 41* | 46 | -8
CC(=O)Nc1cccc(NC(=O)CSc2ncc(-c3ccc(Cl)cc3)n2Cc2ccco2)c1 | -2 | 2 | 4 | -1 | -21 | -3
Cc1ccc(Nc2cnn(C34CC5CC(CC(CC(=O)O)(C5)C3)C4)c(=O)c2Cl)c(Cl)c1 | -1 | 4 | 3 | -1 | -10 | -2
S=c1[nH]nc(-c2ccco2)n1/N=C/C=C/c1ccccc1 | 0 | -5 | 2 | -8 | 63* | -2
CC(C)(C)C(=O)c1sc2nc(-c3cccs3)cc(C(F)(F)F)c2c1N | / | -90 | -3 | -26 | 37 | 7
COc1ccc(S(=O)(=O)N2CCN(Cc3cccc(F)c3)CC2)cc1 | 1 | 2 | -5 | 7 | / | 2
O=C(NCCCN1CCCC1=O)c1cccc(S(=O)(=O)N2CCN(c3ccc(F)cc3)CC2)c1 | 1 | 7 | 16 | 14 | -5 | -1
N#CCSc1nc2cc(C(=O)N3CCCC3)ccc2c(=O)n1Cc1ccccc1 | -26 | -1 | 2 | 0 | 38 | 3
COc1cc(C(=O)NC2CCCc3c2cnn3-c2ccccc2F)cc(OC)c1OC (centres undefined) | -5 | -1 | -1 | -1 | 24 | -3
CS(=O)(=O)N(CC(=O)N1CCc2ccccc2C1)c1ccc2c(c1)OCO2 | -7 | -1 | 2 | 4 | 29 | -4
Cc1nc(N2CCN(Cc3ccccc3)CC2)nc2c1CCC2 | -5 | 0 | -1 | 5 | 34 | 0
CC(C)NC(=O)N(C)C[C@H]1Oc2c(NC(=O)C3CCCCC3)cccc2C(=O)N([C@H](C)CO)C[C@@H]1C | -5 | 0 | / | 22 | / | /

Screening results from PubChem.
